Source: PubChem BioAssay (several laboratories)
KKLEB cytotox = CF airway cell cytotoxicity counter-screen; KKLEB CF airway cells viability, ATPlite luminescence, overnight; hits give low values; cells stimulated with P. aeruginosa culture filtrate; activity change (cytotoxicity), % at 5 µM; 360,000 tested, 0.36% active;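 active means corrected activity change at or below -50% at 5 µM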
EWS-Fli inh = EWS/Fli transcriptional activity inhibition | A673 NR0B1-luciferase reporter, viability-normalised | inhibition, % at 12.6 µM | 350,000 tested, 0.67% active | AID 651661;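 active means mean inhibition of at least 50% after viability correction, with every replicate also passing that limit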;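 further: firefly luciferase signal divided by Alamar Blue viability fluorescence both relative to DMSO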
CF NFkB block = blocks PAF-induced NF-kB reporter in cystic fibrosis cells | 360,000 tested, 0.86% active | KKLEB NF-kB-GFP reporter, GFP fluorescence overnight | inhibition, % at 5 µM;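 active means at least 50% inhibition at 5 µM, scaled per plate between neutral and stimulator controls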;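 further: PAF is a Pseudomonas aeruginosa culture filtrate used as stimulus; plate controls were PAF-stimulated DMSO wells for no effect and unstimulated DMSO wells for full effect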
TROY NFkB inh = blocks TROY-dependent signaling in reporter cells; Q293 LMP1-TROYcd NF-kB luciferase reporter, 4 h; inhibition, % at 10 µM; 360,000 tested, 0.98% active; AID 1347056;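 active means compounds whose plate-normalised and pattern-corrected inhibition of the luciferase reporter signal at the single screening dose is 50% or more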
TWEAK-Fn14 inh = blocks TWEAK-Fn14 interaction in a reporter cell assay | inhibition, % at 10 µM | TWEAK-stimulated Fn14 reporter cells, luciferase luminescence, 8 h | 360,000 tested, 2% active; in the data active means inhibition above about 50%
LGR2 antag = blocks bursicon-induced cAMP signaling via Drosophila LGR2; HEK293 LGR2, CRE-luciferase, bursicon-stimulated, 4 h; inhibition, % at 9.99 µM; 380,000 tested, 0.35% active;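 active means drop in luminescence signal, shown as inhibition above about 50% in the replicate tests, limit read from the data, passing the limit was not always enough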;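 further: agonist challenge used bursicon conditioned medium at about half maximal strength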
CF NFkB inh conf = CF NF-kB inhibition confirmation, single concentration; shares compounds with CF NFkB block; KKLEB CF airway cells, PAF-induced NF-kB-GFP fluorescence, overnight; inhibition, % at 5 µM; 1,300 tested, 64% active; in the data active means inhibition above about 40%;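 further: stimulus PAF is a Pseudomonas aeruginosa filtrate and not platelet activating factor; plate controls were DMSO wells with stimulus for no effect and unstimulated DMSO wells for full effect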
Numbers without * were called inactive; x = no result given. Most compounds without a hit are left out; they make up all but 2.6% or so of the library.

SMILES | KKLEB cytotox | EWS-Fli inh | CF NFkB block | TROY NFkB inh | TWEAK-Fn14 inh | LGR2 antag | CF NFkB inh conf
O=S(=O)(c1ccc(Br)cc1)N1CCN(c2cc(-c3ccccc3)nc3ncnn23)CC1 | 1.7 | 11.5 | -4.7 | -10.1 | 24.6 | 6.5 | x
Cc1cc(Br)cn2c(Cc3ccsc3)c(-c3ccco3)nc12 | -18.0 | -32.0 | 60.4* | -4.6 | 51.3* | 2.5 | -3.3
C=CCN(c1ccccc1OC)S(=O)(=O)c1cccc(C(=O)OCC(=O)N2CCOCC2)c1 | -5.5 | 0.5 | -27.8 | -5.4 | -0.4 | -4.2 | x
Nc1ncnc2c1c(-c1ccc(Oc3ccccc3)cc1)cn2C1CCCC1 | -9.8 | 17.8 | 52.8* | 17.1 | 7.8 | x | 80.8*
COc1cc(Br)c(C(=O)c2nccc3cc(OC)c(OC)cc23)cc1OC | -13.9 | -9.4 | 59.7* | 0.2 | 1.7 | 6.8 | 13.6
CCCn1c(=S)[nH]c2cc(C(=O)N3CCN(C(=O)OCC)CC3)ccc2c1=O | 5.1 | x | -28.5 | -5.3 | -15.9 | -11.2 | x
O=C(C[C@H]1C[C@H]2c3cc(NC(=O)C4CCC4)ccc3O[C@H]2[C@H](CO)O1)NCc1cccnc1 | x | -6.9 | x | x | x | 9.0 | x
C[C@H](CO)N1C[C@H](C)[C@@H](CN(C)Cc2ccncc2)OCCCC[C@H](C)Oc2ccc(NC(=O)NC3CCCCC3)cc2C1=O | x | -1.9 | x | x | x | -9.1 | x
CC(=O)c1c(O)cc(O)c(C(C)=O)c1O | -11.2 | x | 58.9* | 59.0* | -27.9 | x | 52.4*
C[C@@H]1CN([C@H](C)CO)C(=O)c2cc(NC(=O)CCC(F)(F)F)ccc2O[C@@H]1CN(C)Cc1ccc(Oc2ccccc2)cc1 | x | 1.4 | x | x | x | 27.5 | x
O=C(CSc1nc2ccc(NC(=O)c3ccccc3C(=O)O)cc2s1)Nc1ccc(F)c([N+](=O)[O-])c1 | -11.9 | 3.1 | -23.4 | -26.4 | -17.2 | 8.2 | x
COc1ccc(Cc2nnc(SCc3ccc([N+](=O)[O-])cc3)o2)cc1 | 0.2 | -13.8 | 65.4* | 45.0 | 65.0* | 4.3 | 85.9*
COc1ccc(N(Cc2cc(=O)[nH]c3ccccc23)C(=O)CCl)cc1 | -32.8 | 65.8* | 74.7* | 8.7 | 41.4 | 16.4 | 70.6*
Cc1cc(Br)cn2c(Cc3ccsc3)c(-c3ccc(Cl)cc3)nc12 | -1.5 | x | 50.2* | 12.2 | 43.2 | x | 12.9
CC(=O)c1c(C)nn(-c2ccccc2)c1C | -9.4 | -10.9 | -11.4 | -3.8 | 2.8 | -4.0 | x
CCC(=O)N1[C@H](CO)[C@H](c2ccccc2)C12CN(C(=O)NC1CCCC1)C2 | x | 5.7 | x | x | x | 2.2 | x
Cc1cccc(N(Cc2cc(=O)[nH]c3ccccc23)C(=O)CCl)c1 | -25.7 | 61.0* | 72.1* | 24.4 | 86.5* | 31.7 | 108.0*
O=C(O)CCSc1nc2ccccc2n1-c1ccccc1 | 23.5 | 11.2 | 56.1* | 13.0 | -1.2 | -11.5 | 19.4
CC(C)Cc1nc2oc3c(NCc4cccnc4)ncnc3c2c2c1CCC2 | -14.6 | x | 25.7 | 10.6 | -10.6 | -3.6 | x
CO[C@@H](CN(C)S(=O)(=O)c1ccc(Cl)cc1)[C@@H](C)CN(C(=O)Nc1ccccc1F)[C@@H](C)CO | x | 1.1 | x | x | x | 8.6 | x
O=C(NCc1ccncc1)Nc1ccc2c(c1)OCO2 | 2.0 | -11.7 | 13.6 | -8.9 | -9.7 | 10.7 | x
COc1ccccc1N1CCN(C(=O)c2ccc3c(Cl)c4c(nc3c2)CCCC4)CC1 | -11.6 | x | 53.1* | 1.4 | -22.0 | x | -94.9
CCCCNc1c(-c2cccc(-c3ccc(OC)cc3)c2)nc2ccc(C)cn12 | -23.3 | 9.5 | 68.3* | 31.8 | 0.1 | 68.0* | 91.2*
Nc1ncnc2c1ncn2[C@@H]1O[C@H](CO)[C@@H](O)[C@@H]1O | -10.4 | 7.3 | -6.9 | 3.1 | -21.1 | -24.7 | x
CNC(=S)Nc1cccc2[nH]ncc12 | 0.0 | x | 7.9 | -0.9 | 1.7 | x | x
COc1c(/C=N/Nc2ccc([N+](=O)[O-])cc2[N+](=O)[O-])c(C)nn1-c1ccccc1 | -38.2 | x | 59.9* | -3.7 | -46.8 | x | 41.0*
Cc1noc(C)c1S(=O)(=O)Nc1ccc2c(c1)C(=O)N([C@@H](C)CO)C[C@H](C)[C@@H](CN(C)S(=O)(=O)c1ccc(F)cc1)OCCCC[C@H](C)O2 | x | 2.5 | x | x | x | 12.1 | x
